According to the supplement of paper PMC11732987, “Enantioselective OTUD7B fragment discovery through chemoproteomics screening and high-throughput optimisation” (Communications Chemistry, 2025):

What was measured:
Assay in all cases: log2 ratio of Biotin-Ahx-Ub-VS probe labelling (fragment/DMSO); higher = less target engagement (more negative = stronger competition), active = hit call of the paper (q ≤ 0.05, log2 ratio ≤ -1)
Details in all cases: compound concentration: 200 uM; treatment time: 3 h
OTUD6B = molecular target: T1, OTUD6B (UniProt Q8N6M0)
T1 sequence (whole entry): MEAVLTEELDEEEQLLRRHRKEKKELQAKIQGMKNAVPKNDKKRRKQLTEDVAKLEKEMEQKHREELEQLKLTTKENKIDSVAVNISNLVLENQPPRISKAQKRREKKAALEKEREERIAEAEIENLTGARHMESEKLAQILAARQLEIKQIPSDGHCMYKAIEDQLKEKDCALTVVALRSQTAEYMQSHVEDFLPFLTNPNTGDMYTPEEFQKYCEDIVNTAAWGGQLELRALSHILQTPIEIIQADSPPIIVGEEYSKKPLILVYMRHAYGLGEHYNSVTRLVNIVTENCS
Outline: (§1)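 Labelling with Biotin-Ahx-Ub-VS (0.5 µM final, 1 h) followed a 3 h triplicate treatment of HEK293T lysate (495 µg per sample, Tris/CHAPS/IGEPAL buffer with protease inhibitors) with fragment at 200 µM or vehicle. Labelled DUBs were NeutrAvidin-enriched, digested with LysC and trypsin, and run by diaPASEF LC-MS/MS. The values, average log2 fragment/vehicle ratios by unpaired t-test, come from global-median-normalised Spectronaut label-free quantities. Proteins with ≥2 unique peptides were used.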

OTUD7B = molecular target: T2, OTUD7B (UniProt Q6GQQ9)
T2 sequence (whole entry): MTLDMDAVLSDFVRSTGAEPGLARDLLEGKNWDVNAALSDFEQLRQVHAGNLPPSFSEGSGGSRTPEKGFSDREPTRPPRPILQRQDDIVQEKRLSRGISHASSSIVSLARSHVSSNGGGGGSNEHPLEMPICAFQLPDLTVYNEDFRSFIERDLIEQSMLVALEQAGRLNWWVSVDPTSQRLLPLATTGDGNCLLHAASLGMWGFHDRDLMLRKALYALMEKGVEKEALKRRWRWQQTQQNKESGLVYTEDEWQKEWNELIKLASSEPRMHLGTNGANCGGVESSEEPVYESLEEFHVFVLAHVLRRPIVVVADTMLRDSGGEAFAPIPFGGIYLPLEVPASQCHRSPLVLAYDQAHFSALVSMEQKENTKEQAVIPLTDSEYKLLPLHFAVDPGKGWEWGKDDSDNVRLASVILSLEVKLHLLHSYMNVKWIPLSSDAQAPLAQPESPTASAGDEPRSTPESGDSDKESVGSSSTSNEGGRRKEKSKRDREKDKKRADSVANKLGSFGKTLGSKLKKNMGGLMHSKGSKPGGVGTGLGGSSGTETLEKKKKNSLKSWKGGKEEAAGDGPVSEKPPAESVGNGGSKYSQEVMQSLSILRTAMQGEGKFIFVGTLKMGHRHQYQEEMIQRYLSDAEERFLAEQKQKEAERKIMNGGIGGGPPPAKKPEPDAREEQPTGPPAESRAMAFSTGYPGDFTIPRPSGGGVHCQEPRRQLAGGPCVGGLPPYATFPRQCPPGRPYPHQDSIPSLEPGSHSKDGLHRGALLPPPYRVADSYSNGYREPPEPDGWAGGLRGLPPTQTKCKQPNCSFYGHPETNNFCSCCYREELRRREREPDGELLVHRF
Outline: as §1

PRPF8 = PRPF8 (UniProt Q6P2Q9)
Outline: as §1

PSMD7 = molecular target: T3, PSMD7 (UniProt P51665)
T3 sequence (whole entry): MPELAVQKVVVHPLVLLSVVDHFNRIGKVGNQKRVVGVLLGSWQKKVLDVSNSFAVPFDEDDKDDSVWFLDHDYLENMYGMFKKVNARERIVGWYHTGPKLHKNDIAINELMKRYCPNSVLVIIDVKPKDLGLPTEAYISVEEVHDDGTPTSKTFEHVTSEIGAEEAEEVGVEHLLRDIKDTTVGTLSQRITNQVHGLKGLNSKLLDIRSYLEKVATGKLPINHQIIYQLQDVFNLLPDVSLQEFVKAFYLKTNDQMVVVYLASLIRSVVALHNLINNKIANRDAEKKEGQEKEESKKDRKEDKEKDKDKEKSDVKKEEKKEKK
Outline: as §1

UCHL1 = UCHL1 (UniProt P09936)
Sequence of UCHL1 (P09936 whole entry, looked up): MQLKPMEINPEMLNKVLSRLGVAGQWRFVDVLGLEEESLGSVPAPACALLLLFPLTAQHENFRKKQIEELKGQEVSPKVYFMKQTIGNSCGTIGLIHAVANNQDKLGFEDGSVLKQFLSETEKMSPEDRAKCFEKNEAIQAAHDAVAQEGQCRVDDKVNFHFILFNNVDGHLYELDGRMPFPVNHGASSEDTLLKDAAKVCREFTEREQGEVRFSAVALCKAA
Outline: as §1

UCHL3 = molecular target: T4, UCHL3 (UniProt P15374)
T4 sequence (whole entry): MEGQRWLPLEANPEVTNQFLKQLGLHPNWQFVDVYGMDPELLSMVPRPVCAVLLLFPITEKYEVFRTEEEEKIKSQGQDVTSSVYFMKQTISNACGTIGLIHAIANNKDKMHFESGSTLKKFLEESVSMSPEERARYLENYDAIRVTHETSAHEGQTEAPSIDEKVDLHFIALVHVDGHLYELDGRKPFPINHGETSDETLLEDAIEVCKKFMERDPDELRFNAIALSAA
Outline: as §1

UCHL5 = molecular target: T5, UCHL5 (UniProt Q9Y5K5)
T5 sequence (whole entry): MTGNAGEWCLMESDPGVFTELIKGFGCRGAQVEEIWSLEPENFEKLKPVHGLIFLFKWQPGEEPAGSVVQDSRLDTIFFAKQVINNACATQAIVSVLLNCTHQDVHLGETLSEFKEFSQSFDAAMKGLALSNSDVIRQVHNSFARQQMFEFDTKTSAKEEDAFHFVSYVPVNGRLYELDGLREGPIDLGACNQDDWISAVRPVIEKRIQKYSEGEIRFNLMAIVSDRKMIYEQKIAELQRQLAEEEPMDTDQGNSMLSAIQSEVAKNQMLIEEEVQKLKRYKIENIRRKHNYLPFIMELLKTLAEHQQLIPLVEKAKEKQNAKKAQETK
Outline: as §1

USP10 = USP10 (UniProt Q14694)
Sequence of USP10 (Q14694 whole entry): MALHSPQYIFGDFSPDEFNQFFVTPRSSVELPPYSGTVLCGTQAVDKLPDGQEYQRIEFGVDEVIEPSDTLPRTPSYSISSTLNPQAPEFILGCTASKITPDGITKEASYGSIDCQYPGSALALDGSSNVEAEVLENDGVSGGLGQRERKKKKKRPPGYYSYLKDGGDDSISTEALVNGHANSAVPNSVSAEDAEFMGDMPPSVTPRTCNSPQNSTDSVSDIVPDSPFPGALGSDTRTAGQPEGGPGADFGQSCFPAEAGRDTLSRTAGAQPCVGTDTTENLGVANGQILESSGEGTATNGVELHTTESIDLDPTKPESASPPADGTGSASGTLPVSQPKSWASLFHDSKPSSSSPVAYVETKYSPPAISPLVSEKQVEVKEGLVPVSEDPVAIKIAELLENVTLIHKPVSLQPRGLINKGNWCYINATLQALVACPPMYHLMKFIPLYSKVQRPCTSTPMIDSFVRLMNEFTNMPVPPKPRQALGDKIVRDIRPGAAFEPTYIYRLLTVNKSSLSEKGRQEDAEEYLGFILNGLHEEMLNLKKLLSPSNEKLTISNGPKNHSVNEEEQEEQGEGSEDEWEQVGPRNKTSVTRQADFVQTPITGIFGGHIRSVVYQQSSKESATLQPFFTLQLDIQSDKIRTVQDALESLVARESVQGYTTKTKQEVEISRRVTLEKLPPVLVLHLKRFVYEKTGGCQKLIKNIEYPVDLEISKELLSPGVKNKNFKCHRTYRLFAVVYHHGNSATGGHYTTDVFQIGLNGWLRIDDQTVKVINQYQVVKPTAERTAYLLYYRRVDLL
Outline: as §1

USP15 = molecular target: T6, USP15 (UniProt Q9Y4E8)
T6 sequence (whole entry): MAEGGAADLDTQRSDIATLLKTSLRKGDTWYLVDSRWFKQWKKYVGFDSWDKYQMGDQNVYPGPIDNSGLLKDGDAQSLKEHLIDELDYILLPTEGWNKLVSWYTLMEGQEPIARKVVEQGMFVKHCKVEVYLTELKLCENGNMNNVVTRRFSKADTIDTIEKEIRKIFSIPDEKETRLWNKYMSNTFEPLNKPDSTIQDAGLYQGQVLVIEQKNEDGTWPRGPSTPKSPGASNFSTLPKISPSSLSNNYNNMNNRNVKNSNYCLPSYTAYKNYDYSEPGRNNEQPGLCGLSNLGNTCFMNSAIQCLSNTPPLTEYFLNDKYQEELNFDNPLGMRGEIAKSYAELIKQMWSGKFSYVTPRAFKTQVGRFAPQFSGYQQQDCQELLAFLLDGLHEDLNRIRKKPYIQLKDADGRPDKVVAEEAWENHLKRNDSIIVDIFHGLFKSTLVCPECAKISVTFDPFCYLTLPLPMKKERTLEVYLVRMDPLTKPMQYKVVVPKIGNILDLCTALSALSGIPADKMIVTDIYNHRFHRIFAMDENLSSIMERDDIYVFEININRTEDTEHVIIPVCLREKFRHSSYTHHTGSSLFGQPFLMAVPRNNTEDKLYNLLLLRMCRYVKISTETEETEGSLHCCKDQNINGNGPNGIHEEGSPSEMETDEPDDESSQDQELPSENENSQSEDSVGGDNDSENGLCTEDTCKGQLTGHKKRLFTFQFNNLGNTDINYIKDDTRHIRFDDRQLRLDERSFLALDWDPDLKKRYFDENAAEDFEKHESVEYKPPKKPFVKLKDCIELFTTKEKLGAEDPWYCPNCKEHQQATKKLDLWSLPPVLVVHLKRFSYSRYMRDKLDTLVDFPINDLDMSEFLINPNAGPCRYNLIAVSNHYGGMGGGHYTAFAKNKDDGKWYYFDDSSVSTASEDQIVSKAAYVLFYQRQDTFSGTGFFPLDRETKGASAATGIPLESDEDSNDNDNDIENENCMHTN
Outline: as §1

USP16 = USP16 (UniProt Q9Y5T5)
Sequence of USP16 (Q9Y5T5 whole entry, looked up): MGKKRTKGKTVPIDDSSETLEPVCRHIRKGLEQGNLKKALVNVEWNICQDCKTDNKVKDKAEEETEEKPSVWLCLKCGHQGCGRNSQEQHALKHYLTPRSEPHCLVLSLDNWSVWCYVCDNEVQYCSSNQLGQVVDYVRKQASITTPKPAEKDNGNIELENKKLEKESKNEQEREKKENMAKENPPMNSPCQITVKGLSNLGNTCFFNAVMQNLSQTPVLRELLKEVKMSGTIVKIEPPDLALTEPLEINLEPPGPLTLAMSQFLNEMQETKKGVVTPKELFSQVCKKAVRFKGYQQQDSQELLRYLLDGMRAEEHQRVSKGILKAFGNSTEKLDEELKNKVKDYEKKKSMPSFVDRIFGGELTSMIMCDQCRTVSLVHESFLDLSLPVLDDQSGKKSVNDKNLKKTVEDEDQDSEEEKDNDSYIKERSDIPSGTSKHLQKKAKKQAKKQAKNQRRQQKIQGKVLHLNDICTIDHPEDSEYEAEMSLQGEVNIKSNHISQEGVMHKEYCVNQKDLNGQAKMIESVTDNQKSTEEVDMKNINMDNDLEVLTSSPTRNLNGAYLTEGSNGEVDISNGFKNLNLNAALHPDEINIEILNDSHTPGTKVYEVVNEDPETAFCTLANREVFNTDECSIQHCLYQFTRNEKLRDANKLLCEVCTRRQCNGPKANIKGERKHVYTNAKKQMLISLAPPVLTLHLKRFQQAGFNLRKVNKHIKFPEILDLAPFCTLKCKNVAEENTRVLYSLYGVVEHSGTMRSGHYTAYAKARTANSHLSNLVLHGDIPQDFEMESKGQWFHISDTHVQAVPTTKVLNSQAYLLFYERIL
Outline: as §1

Measured: log2 ratio of Biotin-Ahx-Ub-VS probe labelling

Cc1ccc(C)c(Oc2ccc(CNC(=O)CCl)cn2)c1.Cl
active: OTUD7B -1.04 | UCHL1 -1.3 | UCHL3 -1.04
inactive: OTUD6B -0.139 | PRPF8 -0.126 | PSMD7 -0.306 | UCHL5 -0.435 | USP10 -0.166 | USP15 -0.359 | USP16 -0.0509
